The campaign covered roughly 85,000 compounds. About 120 (0.14%) were called active.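 The calls were made as follows: active = inhibition above 20%; inactive = inhibition below 20%.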 The list comes from a sample in which actives are over-represented; it also holds similar structures and randomly drawn compounds.
Assay: clotrimazole potentiators killing Candida biofilms, primary screen, with clotrimazole, Alamar Blue (AID 834);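 also: preformed 24 hr biofilms exposed to compound for 48 hr; 0% = biofilm without compound and 100% = blank killed by clotrimazole plus chlorhexidine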
Conditions: C. albicans biofilm + clotrimazole, at 6 µM, active compounds read high

Structure (SMILES) | inhibition
CCS(=O)(=O)Nc1ccc(C2=NN(S(=O)(=O)c3ccc(F)cc3)C(c3ccco3)C2)cc1 (stereo not drawn) | 2.91% (inactive)
CCNc1nc(NC(C)C)nc(OCCOC(=O)c2ccccc2)n1 | 2.57% (inactive)
Cc1cccc2nc(CSc3nc4[nH]ncc4c(=O)n3-c3cccc(Cl)c3)cc(=O)n12 | -2.14% (inactive)
COc1ccccc1C(=O)N1CC2(C)CC1CC(C)(C)C2 (stereo not drawn) | -0.87% (inactive)
CCSc1nc(-c2ccc(OC)cc2)cc(-c2ccc(OC)cc2)c1C#N | 3.4% (inactive)
C=C(Cl)COC(=O)C1C2C=CC(C2)C1C(=O)O (stereo not drawn) | 6.89% (inactive)
Clc1cccc(N=C2NN=C(c3ccc4c(c3)OCCO4)CS2)c1 | 1.81% (inactive)
c1ccc(-n2nc3ccccc3n2)cc1 | 9.8% (inactive)
COc1ccc(C2C(C#N)=C(/N=C/N3CCOCC3)OC3=C2C(=O)CC(C)(C)C3)cc1OC (stereo not drawn) | 13.5% (inactive)
CC(C)NC(=O)CSc1nnc(COc2ccccc2Cl)o1 | 5.07% (inactive)
CCOc1ccc(S(=O)(=O)NCCSc2ccccc2)cc1 | -7.35% (inactive)
CCOc1c(Br)cc(/C=C2\C(=O)N(CCC#N)N=C2C)cc1OC | -1.46% (inactive)
Cc1cccn2c(=O)c(/C=C(\C#N)S(=O)(=O)c3ccc(Cl)cc3)c(N3CCC(C(N)=O)CC3)nc12 | 45.2% (active)
CCOC(=O)CSc1nc2ccc(C)cc2[nH]1 | 4.49% (inactive)
O=C(CSc1nnc(-c2cccs2)n1Cc1ccccc1)N1CCc2ccccc2C1 | 6.37% (inactive)
CCOC(=O)c1sc(NC(=O)CSc2nc(C)cc(C(F)(F)F)n2)c(C#N)c1C | 4.2% (inactive)
CCN(c1ccccc1)S(=O)(=O)c1ccc(C(=O)Nc2nccs2)cc1 | 2.15% (inactive)
Cc1nnc(SCc2nc3ccccc3nc2C)s1 | 5.78% (inactive)
Cc1ccc(N(Cc2ccc(C(=O)Nc3ccccc3C(=O)NCc3ccco3)cc2)S(C)(=O)=O)cc1C | 0.88% (inactive)
Cn1c2c(c(=O)n(C)c1=O)C(c1cccc([N+](=O)[O-])c1)Nc1ccccc1O2 (stereo not drawn) | 6.05% (inactive)
COc1ccccc1C(c1nnnn1C(C)(C)C)N1CCN(Cc2ccccc2)CC1 (stereo not drawn) | -0.02% (inactive)

Structure (SMILES) | inhibition
CCOc1cccc(C(=O)Nc2nnc(-c3cccs3)s2)c1 | 5.64% (inactive)
CC(C)OC(=O)c1c(NC(=O)c2ccco2)sc2c1CCCC2 | 4.89% (inactive)
CCCc1nc2sc3c(c2c(=O)n1NC(=O)CCCl)CCCC3 | -7.02% (inactive)
COc1ccc(CCNS(=O)(=O)c2ccc(F)cc2)cc1OC | 0.3% (inactive)
O=C1Nc2cc(Cl)c(Cl)cc2N(O)N1c1cc(Cl)cc(Cl)c1 | -1.77% (inactive)
Cc1c(C=O)c2ccccn2c1C(=O)c1ccncc1 | -3.35% (inactive)
CC(=O)N(C)c1ccc(NC(=O)C(F)(F)F)cc1 | 0.77% (inactive)
CC(C)(C)NC(=O)Cn1c(SCC(=O)Nc2nccs2)nc2ccccc21 | -3.28% (inactive)
O=C(NCc1ccccn1)c1cc(-c2ccccc2Cl)on1 | -4.95% (inactive)
COc1ccc(NC(=O)C2C3C=CC(C3)C2C(=O)NCc2ccccn2)c(OC)c1 (stereo not drawn) | 3.96% (inactive)
CC(C)(C)c1ccc(OC2=CS(=O)(=O)c3ccccc32)cc1 | 1.17% (inactive)
CN1C(=O)C(CC(N)=O)N(NC(=O)c2ccc(Cl)cc2)C1=S (stereo not drawn) | 7.03% (inactive)
COC(=O)c1ccc(CSc2nnc(NC(C)C)s2)cc1 | 8.02% (inactive)
COc1c(F)c(F)c(C(=O)O)c(Nc2ccccc2C)c1F | 0.13% (inactive)
CCOC(=O)/C(C#N)=C\c1c(C)cc(C)c(COC(C)=O)c1C | 5.54% (inactive)
CCCc1cc(=O)[nH]c(SCC(=O)c2cc(C)n(CCC)c2C)n1 | 9.55% (inactive)
Cc1[nH]n(-c2ccc(Cl)cc2)c(=O)c1/C=N/n1c(C)nc2ccccc2c1=O | 7.46% (inactive)
CCn1c(Cc2cccs2)nnc1SCC(=O)c1ccc(C)cc1 | 5.86% (inactive)
CCC(C)NC(=O)CCCc1ccccc1 (stereo not drawn) | 5.94% (inactive)
S=c1[nH]nc(-c2ccc(Cl)cc2)n1CC1CCCO1 (stereo not drawn) | 7.93% (inactive)
CCc1c(O)cc2n(c1=O)-c1ccccc1C2(C)C | 5.21% (inactive)

Structure (SMILES) | inhibition
C=CCOC(=O)C1=C(C)NC(SCC(=O)OCC)=C(C#N)C1c1ccc(C)cc1 (stereo not drawn) | 3.88% (inactive)
COc1ccc(S(=O)(=O)Nc2ccc3oc(C)c(C(C)=O)c3c2)cc1 | -2.16% (inactive)
Cc1nnc(SCC(=O)Nc2ncc3c(n2)CC(C)(C)CC3=O)s1 | 3.95% (inactive)
CCn1c(=O)c(=O)n(CC)c2cc(S(=O)(=O)N3CCc4ccccc43)ccc21 | 1.66% (inactive)
O=C(c1ccc(CN2CCOCC2)cc1)N1CCN(c2ccccc2F)CC1 | 3.38% (inactive)
CCN(CC)C(=O)CSc1nnc(C2CCCCC2)o1 | 2.47% (inactive)
Cc1ccc(C(=O)N/N=C/c2sc(=O)n(Cc3cccc(C(=O)O)c3)c2Cl)cc1 | 8.24% (inactive)
CCCCOc1ccc(N(CC(=O)NCC2CCCO2)C(=O)CCC(=O)Nc2cc(C)ccn2)cc1 (stereo not drawn) | 5.21% (inactive)
Cn1c(-c2sc3cc(C(F)(F)F)cnc3c2-c2ccccc2)n[nH]c1=S | 1.53% (inactive)
C=C(C)CNC(=S)/N=c1\scc(C)n1CC | 1.12% (inactive)
COc1ccc(Nc2cc(=O)oc3ccccc23)cc1 | 5.52% (inactive)
CC/C(O)=N\S(=O)(=O)c1ccc(N=NN(C)C)cc1 | 3.86% (inactive)
COc1ccc(CNCCCO)cc1OC | 5.75% (inactive)
CCn1c(CC(=O)Nc2ccc(C)cc2)nnc1SCC(=O)Nc1nc(C)cs1 | 5.16% (inactive)
C=CCN(C(=O)Cn1ncc2c1-c1cc(C)ccc1OC2)c1ccccc1 | 3.48% (inactive)
CCS(=O)(=O)NCCc1ccc(OC)c(OC)c1 | -1.71% (inactive)
Brc1ccc(-c2nnc(-c3ccccc3)o2)o1 | 6.11% (inactive)
CCOc1cc(NC(=O)c2cnccn2)c(OCC)cc1NC(=O)c1ccc(C)cc1 | 10.1% (inactive)
O=C(NCC1CCCO1)c1ccc2ccccc2n1 (stereo not drawn) | 2.84% (inactive)
COc1ccc(NC(=O)Cn2c(=O)n(Cc3ccco3)c(=O)c3ccccc32)cc1 | 7.9% (inactive)
Cc1cccc(N2CCN(C(=O)c3cnn4c(C(F)F)cc(-c5ccccc5)nc34)CC2)c1C | 7.54% (inactive)

— PubChem BioAssay AID834 (PCMD, 2007)
